Results reported in PubChem BioAssay (EPA / NIEHS).
Values joined by “and” are separate entries in the source; they are usually repeats but may differ in a detail not shown here. Equal entries are not always repeated. Results filed as inconclusive are left out. Active and inactive are the calls of the source. The calls were made as follows: active = hit-call score of the fitted dose curve at least 0.9, where 1 is the maximum; inconclusive = response in the unintended direction; inactive = score below 0.9.

experiment: Tanguay_ZF_120hpf_AXIS_legacy: (Legacy) Oregon State University Tanguay Lab 120 Hour Post-fertilization zebrafish Assay for Body Axis Malformation (AID 2283635);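 as to AC50: potency for an increased fraction of larvae scored with body axis malformation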
Procedure: Tanguay_ZF_120hpf_legacy is a whole embryo, multiplexed endpoint assay using zebrafish larvae exposed for 120 hours post fertilization on a 96-well plate.Tanguay_ZF_120hpf_AXIS_legacy is one of one assay component(s) measured or calculated from the Tanguay_ZF_120hpf_legacy assay. It is designed to make measurements of zebrafish development as detected with brightfield microscopy of developing zebrafish embryos.Data from the assay component Tanguay_ZF_120hpf_AXIS_legacy was analyzed into 1 assay endpoints. This assay endpoint, Tanguay_ZF_120hpf_AXIS_legacy, was analyzed in the positive analysis fitting direction relative to DMSO as the negative control and baseline of activity. Using a type of morphology reporter, gain-of-signal activity can be used to understand changes in developmentals as they relate to the whole embryo. To generalize the intended target to other relatable targets, this assay endpoint is annotated to the zebrafish development intended target family, where the subfamily is body axis morphogenesis.
Zebrafish husbandry: Tropical 5D wild-type adult zebrafish were housed in at an approximate density of 1000 per 100 gallon tank at the Sinnhuber Aquatic Research Laboratory, Oregon State University, Corvallis, OR. Each tank was kept at standard laboratory conditions of 28C on a 14-h light/10-h dark photoperiod in fish water consisting of reverse osmosis water supplemented with a commercially available salt (Instant Ocean). Spawning funnels were placed into the tanks the night prior, and embryos were collected and staged. To increase bioavailability, the chorion was enzymatically removed using pronase (63.6mg/ml, >/= 3.5U/mg, Sigma-Aldrich: P5147) at 4 hours post fertilization (hpf) using a custom automated dechorionator.Chemical exposures: Six hpf dechorionated embryos were placed 1 embryo per well in a 96-well plate prefilled with 90 ul of EM using automated embryo placement systems (AEPS). Ten microliters of each row of dilution plate 2 was added to 2 exposure plates. The final DMSO concentration used was 0.64% (vol/vol). Thirty-two embryos were also exposed to 5uM trimethyltin chloride (positive control). Plates were sealed to prevent evaporation and foil covered to reduce light exposure and kept in a 28C incubator. Embryos were statically exposed until 120 hpf. At 24 hpf, embryos were assessed for photomotor response using a custom photomotor response analysis tool (PRAT) and for developmental toxicity endpoints (MO24: mortality at 24 hpf, DP: developmental progression, SM: spontaneous movement, and NC: notochord distortion). At 120 hpf, locomotor activity was measured using Viewpoint Zebralab and assessed for 18 endpoints. Zebrafish acquisition and analysis program (ZAAP), a custom program designed to inventory, acquire, and manage zebrafish data, was used to collect developmental endpoints as either present or absent (i.e., binary responses were recorded). If mortality occurred for an embryo (at either 24 or 120 hpf), the non-mortality endpoints were not measured.

Row | SMILES | AC50 | outcome
1 | N[C@@H](Cc1cc(I)c(Oc2ccc(O)c(I)c2)c(I)c1)C(=O)O | 0.000818 µM (active) | –
2 | COCCO | – | inactive
3 | CCCCC(CC)COC(=O)c1ccccc1C(=O)O (stereo not given) | – | inactive
4 | CCCN(CCC)c1c([N+](=O)[O-])cc(C(F)(F)F)c(N)c1[N+](=O)[O-] | – | inactive
5 | Cc1nn(C)c(Oc2ccccc2)c1C=NOCc1ccc(C(=O)OC(C)(C)C)cc1 | – | inactive
6 | CC(C)(c1ccc(O)cc1)c1ccc(O)cc1 | 36.5 µM (active) and 64.9 µM (active) and 25.3 µM (active) | –
7 | CN(C)C(=O)Nc1ccc(Cl)c(Cl)c1 | – | inactive
8 | N#CSCSc1nc2ccccc2s1 | – | inactive
9 | CC(C)(C)[C@@H](O)[C@@H](Cc1ccc(Cl)cc1)n1cncn1 | 40.9 µM (active) | –
10 | CCNc1nc(N)nc(Cl)n1 | – | inactive
11 | O=C(O)C1(C(=O)Nc2ccc(Cl)cc2Cl)CC1 | 10 µM (active) | –
12 | OB(O)O | – | inactive
13 | CCSC(=O)N(CC(C)C)CC(C)C | – | inactive
14 | O=C(O)c1ccccc1 | – | inactive
15 | O=C(c1ccccc1)C1CCCCC1 | – | inactive
16 | CCCCOCCOCCOCc1cc2c(cc1CCC)OCO2 | 25.5 µM (active) | –
17 | C=CCOC(Cn1ccnc1)c1ccc(Cl)cc1Cl (stereo not given) | – | inactive
18 | CC(C)CCCCCCc1ccc(O)cc1 | – | inactive
19 | CSC(=O)c1cccc2nnsc12 | – | inactive
20 | CCOC(=O)C(C)Oc1ccc(Oc2cnc3cc(Cl)ccc3n2)cc1 (stereo not given) | – | inactive

Row | SMILES | AC50 | outcome
21 | CCCCC(CC)CN1C(=O)C2C3C=CC(C3)C2C1=O (stereo not given) | – | inactive
22 | CCOC(=O)c1ccc(O)cc1 | – | inactive
23 | CCOC(=O)NCCOc1ccc(Oc2ccccc2)cc1 | – | inactive
24 | CCCOC(=O)c1ccc(C(=O)OCCC)nc1 | 0.968 µM (active) | –
25 | CC(=O)S[C@@H]1CC2=CC(=O)CC[C@]2(C)[C@H]2CC[C@@]3(C)[C@@H](CC[C@@]34CCC(=O)O4)[C@H]12 | – | inactive
26 | COc1c(Cl)ccc(Cl)c1C(=O)O | – | inactive
27 | c1ccc(Nc2ccccc2)cc1 | – | inactive
28 | CCCOC(=O)NCCCN(C)C | – | inactive
29 | COC(=O)c1ccccc1C(=O)O | – | inactive
30 | C[C@]12C[C@H](O)[C@H]3[C@@H](CCC4=CC(=O)CC[C@@]43C)[C@@H]1CC[C@@H]2C(=O)CO | – | inactive
31 | CCCCOC(=O)[C@@H](C)Oc1ccc(Oc2ccc(C(F)(F)F)cn2)cc1 | – | inactive
32 | S=C(S)NCCNC(=S)S.[Mn+2].[S-]C([S-])=NCCN=C([S-])[S-].[Zn+2] | – | inactive
33 | CCOC(=O)COc1cc(-n2ncc(C(F)(F)F)c(C)c2=O)c(F)cc1Cl | – | inactive
34 | COC(=O)c1ccc(I)cc1S(=O)(=O)NC(=O)Nc1nc(C)nc(OC)n1 | – | inactive
35 | c1ccc2[nH]c(-c3cscn3)nc2c1 | – | inactive
36 | CCCCCCC(C)OC(=O)COc1nc(F)c(Cl)c(N)c1Cl (stereo not given) | – | inactive
37 | CC(=O)[C@H]1CC[C@H]2[C@@H]3CCC4=CC(=O)CC[C@]4(C)[C@H]3CC[C@]12C | – | inactive
38 | C#C[C@]1(O)CC[C@H]2[C@@H]3CCC4=CC(=O)CC[C@@H]4[C@H]3CC[C@@]21CC | – | inactive
39 | Oc1ccc(C(c2ccc(O)cc2)C(Cl)(Cl)Cl)cc1 | 63.4 µM (active) | –
40 | CCN(CC)C(=O)c1cccc(C)c1 | – | inactive
